Experimental data from PubChem BioAssay (NCI).
The panel holds about 83,000 compounds, 20% with a hit somewhere; the sample as a whole holds those more often.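 48-hour exposure, single concentration, 96-well plates; percent growth endpoint where 0 means no net growth. Active: below 10.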 Active and inactive are the calls of the source.

What was measured:
Assay in all cases: NCI-60 one-dose screen, 48 h (100 = growth as untreated, 0 = no growth, -100 = all killed)
Details in all cases: 10 µM
NCI-H23 lung = tested on: NCI-H23 lung
NCI-H226 lung = tested on: NCI-H226 lung
NCI-H322M lung = tested on: NCI-H322M lung
HOP-62 NSCLC = tested on: HOP-62 NSCLC
NCI-H460 lung = tested on: NCI-H460 lung
HOP-92 NSCLC = tested on: HOP-92 NSCLC
NCI-H522 lung = tested on: NCI-H522 lung
A549/ATCC NSCLC = tested on: A549/ATCC NSCLC
786-0 renal = tested on: 786-0 renal
COLO 205 colon = tested on: COLO 205 colon

Row | Compound | growth (NCI-H23 lung) | growth (NCI-H226 lung) | growth (NCI-H322M lung) | growth (HOP-62 NSCLC) | growth (NCI-H460 lung) | growth (HOP-92 NSCLC) | growth (NCI-H522 lung) | growth (A549/ATCC NSCLC) | growth (786-0 renal) | growth (COLO 205 colon)
1 | COc1ccc2c(c1)N=C(C(=O)O)/C2=C/c1sc(Nc2ccc(O)cc2)nc1O | 71.6% (inactive) | 54.8% (inactive) | 92.5% (inactive) | 80.9% (inactive) | 82.3% (inactive) | 68.3% (inactive) | 33.7% (inactive) | 96.2% (inactive) | 78.9% (inactive) | 
2 | CN1C(=O)N(C)C2SC(N/N=C/c3ccccc3F)=NC21 (configuration not stated) | 76.5% (inactive) | 92.4% (inactive) | 97.2% (inactive) | 68.3% (inactive) | 58.2% (inactive) | 124% (inactive) | 46.1% (inactive) | 63.1% (inactive) | 68.7% (inactive) | 
3 | O=C1Nc2cc(Cl)ccc2/C1=C/c1cccc(OCc2ccccc2)c1 | 11.9% (inactive) | 21.9% (inactive) | 29.5% (inactive) | 0.755% (active) | 3.73% (active) | -6.89% (active) | -63% (active) | 5.95% (active) | -12% (active) | 
4 | CCCSc1nc(NC2CC2)c(C#N)c(-c2ccc(OC)cc2)n1 | 96.4% (inactive) | 99.4% (inactive) | 89.3% (inactive) | 84.6% (inactive) | 85.6% (inactive) | 77.7% (inactive) | 93.3% (inactive) | 71.8% (inactive) | 77.1% (inactive) | 
5 | N#Cc1c(NC(=O)c2ccc(C(F)(F)F)cc2)sc2c1CCC(=O)C2 | -56.9% (active) | -21.2% (active) | 22.3% (inactive) | -37.7% (active) | 0.648% (active) | -57% (active) | -57.3% (active) | -41.9% (active) | -8.91% (active) | 
6 | CCCn1c(=O)c2[nH]c(-c3ccc(OCc4nc5ccc(C)cc5[nH]4)cc3)nc2n(CCC)c1=O | 25.3% (inactive) | -55% (active) | 40.3% (inactive) | -17.3% (active) | 13% (inactive) | -43.2% (active) | 36.7% (inactive) | 62.7% (inactive) | -75.2% (active) | 
7 | COc1ccc2[nH]c(=O)c(CSc3ccc(Nc4nccc(-c5ccc(Cl)cc5)n4)cc3)cc2c1 | 83.9% (inactive) | 38.8% (inactive) | 95.7% (inactive) | 104% (inactive) | 112% (inactive) | 93.2% (inactive) | 86.7% (inactive) | 98.1% (inactive) | 109% (inactive) | 
8 | CN1CCN(Cc2ccc(NC(=O)c3cncc(C#Cc4cnc5ccc(N[C@H]6CCOC6)nn45)c3)cc2C(F)(F)F)CC1 | -80.4% (active) | -89.1% (active) | -95.3% (active) | -80% (active) | -76.1% (active) | -79.4% (active) | -69.1% (active) | -59.9% (active) | -75.6% (active) | 
9 | O=C(Nc1ccc(Cl)c([N+](=O)[O-])c1)Nc1ccc(Cl)c([N+](=O)[O-])c1 | -14.3% (active) | -4.77% (active) | 27.7% (inactive) | 30.5% (inactive) | 9.48% (active) | -34.2% (active) | 28.1% (inactive) | 26.1% (inactive) | 10.7% (inactive) | 
10 | COc1ccc2[nH]c(O)c(N=NC(=O)COc3ccc(NC(=O)Nc4ccc(Cl)cc4)cc3)c2c1 | -40.4% (active) | -38.5% (active) | 67.8% (inactive) | -41.1% (active) | -48.6% (active) | -32.5% (active) | 26.7% (inactive) | 29.4% (inactive) | 21.4% (inactive) | 
11 | Cc1cc(C)nc(SCC(=O)Nc2ccc(S(N)(=O)=O)cc2)n1 | 100% (inactive) | 98.5% (inactive) | 102% (inactive) | 108% (inactive) | 134% (inactive) | 101% (inactive) | 95.9% (inactive) | 103% (inactive) | 105% (inactive) | 
12 | Cc1ccc([N+](=O)[O-])c(C(=O)Nc2ccc(-c3ccc4c(c3)NC(=O)/C4=C\c3ccc[nH]3)cc2)c1 | 21% (inactive) | 52% (inactive) | 48.9% (inactive) | 86% (inactive) | 0.658% (active) | 109% (inactive) | 39.5% (inactive) | 47% (inactive) | 61.6% (inactive) | 
13 | Nc1n[nH]c2cccc(C#Cc3cccc(NC(=O)Nc4cc(C(F)(F)F)cc(C(F)(F)F)c4)c3)c12 | -88.4% (active) | -52.6% (active) | -22.4% (active) | -55.3% (active) | -56.8% (active) | -71.5% (active) | -58.4% (active) | -35.3% (active) | -20.3% (active) | 
14 | CN1CCN(c2ccc(Nc3nc(NCCCNC(=O)c4ccccc4)c4sccc4n3)cc2)CC1 | 82.5% (inactive) | 84.6% (inactive) | 84.2% (inactive) | 93.5% (inactive) | 67.6% (inactive) | 69.3% (inactive) | 91.5% (inactive) | 72.5% (inactive) | 24.9% (inactive) | 
15 | O=c1[nH]c2ccccc2cc1CSc1ccc(Nc2nccc(-c3ccc(C(F)(F)F)cc3)n2)cc1 | 35.3% (inactive) | -27.2% (active) | 23.8% (inactive) | -14% (active) | 2.12% (active) | -1.46% (active) | 28.3% (inactive) | -16.8% (active) | -49.7% (active) | 
16 | CC1=C2C(=C[C@@](C)(CO)[C@@H]2O)/C(=N\N)[C@](C)(O)C12CC2 | -77.8% (active) | -41.2% (active) | -11.9% (active) | -27% (active) | -6.47% (active) | -22.6% (active) | -62.4% (active) | 5.73% (active) | 6.59% (active) | 
17 | O=C(/C=C/Nc1ccc(F)cc1F)c1ccc2c(c1)Nc1ccccc1S2 | 70.3% (inactive) | 53.2% (inactive) | 89.3% (inactive) | 78.5% (inactive) | 55.4% (inactive) | 85.5% (inactive) | 75% (inactive) | 81% (inactive) | 88.1% (inactive) | 
18 | O=C(CSc1nnc(-c2c[nH]c3ccccc23)n1-c1ccccc1)Nc1ccc(C(=O)/C=C/c2ccc(Br)cc2)cc1 | 81.3% (inactive) | 72.5% (inactive) | 92.1% (inactive) | 89.4% (inactive) | 104% (inactive) | 89.4% (inactive) | 76.3% (inactive) | 89.6% (inactive) | 94.8% (inactive) | 
19 | CN1C(=O)/C(=C/c2ccc3ncsc3c2)NC1=NC12CC3CC(CC(O)(C3)C1)C2 | -21.1% (active) | -1.04% (active) | 9.71% (active) | 16.7% (inactive) | 9.92% (active) | 22.1% (inactive) | -46.8% (active) | 16.7% (inactive) | 11.1% (inactive) | 
20 | COc1ccc(-c2ccc(SCC(=O)Nc3ccc(C#N)cc3)nn2)cc1 | 79.7% (inactive) | 66.9% (inactive) | 88.4% (inactive) | 64.8% (inactive) | 96.4% (inactive) | 86.9% (inactive) | 87.3% (inactive) | 96.3% (inactive) | 86.4% (inactive) | 127% (inactive)
21 | COc1ccc(NC(=O)Cn2c(/C=C/c3ccc(N(C)C)cc3)nc3ccccc3c2=O)cc1 | 49.8% (inactive) | -15.2% (active) | 46.4% (inactive) | 39.3% (inactive) | 19.5% (inactive) | -2.51% (active) | 44.1% (inactive) | 15.2% (inactive) | 7.97% (active) | 
22 | O=C(c1ccc(O)cc1)C1[C@H](c2ccccc2Br)[C@@H](c2ccccc2)NC12C(=O)Nc1ccc(Cl)cc12 (some centres not stated) | -34.8% (active) | -7.3% (active) | 27% (inactive) | 6.01% (active) | 9.99% (active) | -1.49% (active) | -47.1% (active) | -4.7% (active) | 2.9% (active) | 
23 | O=C(NO)c1ccc(-c2nc3ccc4[nH]ncc4c3c3c2CCCC3)cc1 | -56.7% (active) | -28.8% (active) | -1.64% (active) | 0.238% (active) | -43.4% (active) | -16.6% (active) | -43% (active) | 6.83% (active) | -8.73% (active) | 
24 | O=C(CSc1nnc(-c2c[nH]c3ccccc23)n1-c1ccccc1)Nc1ccc(C(=O)/C=C/c2ccc(Cl)cc2)cc1 | 61.5% (inactive) | 74.8% (inactive) | 89% (inactive) | 85.8% (inactive) | 88.2% (inactive) | 87.3% (inactive) | 76.8% (inactive) | 79.3% (inactive) | 93.6% (inactive) | 
25 | O=C(Nc1ccc(F)c(Cl)c1)c1cc(-c2ccc(F)cc2F)ccc1O | -46.9% (active) | -23.4% (active) | 2.57% (active) | -13% (active) | 0.118% (active) | -20.6% (active) | -15% (active) | 9.32% (active) | 9.93% (active) | 
26 | CN1CCN(c2ccc(C(=O)/C=C/c3ccc(OC(F)F)cc3)cc2)CC1 | 27.8% (inactive) | 27.7% (inactive) | 70.6% (inactive) | 95.6% (inactive) | 49.2% (inactive) | 61.6% (inactive) | 83.5% (inactive) | 40.2% (inactive) | 61.6% (inactive) | 
27 | CC(=O)c1cc(C(=O)c2ccc3c(c2)NC(=O)CO3)n2ccc3ccccc3c12 | 58.3% (inactive) | 62.3% (inactive) | 87.8% (inactive) | 74.1% (inactive) | 63.8% (inactive) | 97.7% (inactive) | 71.6% (inactive) | 29.8% (inactive) | 51.7% (inactive) | 
28 | CC(=O)Nc1ccc(-c2cn(-c3cccc(C(=O)Nc4ccc(F)c(C(F)(F)F)c4)c3)nn2)cn1 | 23.6% (inactive) | 26.4% (inactive) | 54.3% (inactive) | 87.7% (inactive) | -47.1% (active) | 65.6% (inactive) | 62.3% (inactive) | 54.3% (inactive) | 79.9% (inactive) | 
29 | COC(=O)CC1CC1C1Cc2c(nc(N(C)S(C)(=O)=O)nc2C(C)C)-c2ccc(F)cc21 (configuration not stated) | 69.1% (inactive) | 78.8% (inactive) | 96.8% (inactive) | 109% (inactive) | 94.6% (inactive) | 84% (inactive) | 55.6% (inactive) | 92.3% (inactive) | 86% (inactive) | 
